The values that follow come from PubChem BioAssay AID624405 (Broad Institute, 2012).

About 250 (13%) of roughly 1,900 compounds were called active. Inconclusive results (about 4%) are left out.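 Rule for the calls: active = fitted curve reaches 40% rescue activity at or below the top valid dose, in every test run; inconclusive = test runs disagree, some active and some inactive; inactive = every run misses the threshold or moves the wrong way.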 The list is a sample of the results. Entries with a potency or affinity are not part of this list.

A short description of the assay: suppressors of statin myotoxicity in myotubes, dose response, cell-based, C2C12 myotubes, ATP luminescence, cherry pick (AID 624405).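 Note: myotubes are challenged with simvastatin at 10 µM to lower ATP.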 The note with it: C2C12 myotubes + simvastatin, 48 h, scaled: DMSO wells 0, geranylgeraniol wells 100; series mostly up to 19.5 µM.
As for `C[C@@H]1CN([C@H](C)CO)C(=O)Cc2cc(NC(=O)CCC(F)(F)F)ccc2O[C@H]1CN(C)Cc1ccc(Oc2ccccc2)cc1`, the outcome was inactive.

With `CN(C)S(=O)(=O)c1ccc(C(=O)NCCOc2ccc(F)cc2)cc1`, the result was inactive.

Turning to `COc1ccc(S(=O)(=O)Nc2ccc3c(c2)C(=O)N([C@H](C)CO)C[C@H](C)[C@H](CN(C)S(=O)(=O)c2cccs2)OCCCC[C@H](C)O3)cc1`, the result was inactive.

As for `C[C@@H]1CCCCO[C@@H](CN(C)S(C)(=O)=O)[C@H](C)CN([C@@H](C)CO)C(=O)c2cc(NS(=O)(=O)c3ccc(F)cc3)ccc2O1`, the result was inactive.

With `Cc1oc(C(=O)O)cc1COc1cccc2cccnc12`, the outcome was inactive.

`c1ccc2c(c1)CCN(Cc1nnnn1Cc1ccc3c(c1)OCO3)C2`: the outcome was inactive.

Consider `Cc1ccc(C(O)CN2C3=NCCN3c3ccccc32)cc1` (centres undefined), for which the result was inactive.

Consider `C[C@@H]1CN([C@H](C)CO)C(=O)Cc2cc(NC(=O)Nc3cccc4ccccc34)ccc2O[C@@H]1CN(C)S(=O)(=O)c1cccs1`, for which the outcome was inactive.

Turning to `C[C@H](CO)N1C[C@H](C)[C@@H](CN(C)C(=O)Nc2ccc(F)cc2)Oc2ccc(NC(=O)Cc3cn(C)c4ccccc34)cc2CC1=O`, the outcome was inactive.

`Cc1ccc(S(=O)(=O)Nc2ccc3c(c2)CC(=O)N([C@H](C)CO)C[C@H](C)[C@H](CN(C)S(=O)(=O)c2ccc(C)cc2)O3)cc1`: the outcome was inactive.

In the case of `COc1ccc(S(=O)(=O)Nc2ccc3c(c2)CC(=O)N([C@H](C)CO)C[C@H](C)[C@@H](CN(C)S(=O)(=O)c2ccc(C)cc2)O3)cc1`, the result was inactive.

For the compound `C[C@@H]1CN([C@@H](C)CO)C(=O)Cc2cc(NC(=O)Nc3cccc4ccccc34)ccc2O[C@@H]1CN(C)S(=O)(=O)c1ccc(Cl)cc1`, the outcome was inactive.

For `Cc1ccc(S(=O)(=O)N(C)C[C@@H]2Oc3ccc(NS(=O)(=O)c4ccc(F)cc4)cc3C(=O)N([C@H](C)CO)C[C@@H]2C)cc1`, the outcome was inactive.

As to `C[C@H]1CN([C@@H](C)CO)C(=O)c2cc(NS(=O)(=O)c3ccc(F)cc3)ccc2O[C@@H]1CN(C)S(=O)(=O)c1ccc(F)cc1`, the outcome was inactive.

Consider `Cc1ccc(S(=O)(=O)Nc2ccc3c(c2)CC(=O)N([C@@H](C)CO)C[C@@H](C)[C@H](CN(C)S(=O)(=O)c2ccc(C)cc2)O3)cc1`, for which the outcome was inactive.

For `O=C(O)c1nn(-c2ccccc2)nc1-c1nn(-c2ccccc2)nc1C(=O)O`, the result was inactive.

In the case of `O=S(=O)(NN=C1CCCCC1)c1ccccc1`, the result was inactive.

Consider `CC1(C)NC(=O)N(CC(O)Cn2nnc3ccccc32)C1=O` (centres undefined), for which the result was inactive.

On to `C[C@H](CO)N1C[C@H](C)[C@@H](CN(C)C(=O)C2CCC2)Oc2ncc(C#Cc3cccc(F)c3)cc2C1=O`, for which the result was inactive.

In the case of `Nn1c(SCC(=O)N2CCN(S(=O)(=O)c3ccccc3)CC2)nnc1-c1cccs1`, the result was inactive.

As to `Cc1ccc(S(=O)(=O)Nc2ccc3c(c2)CC(=O)N([C@@H](C)CO)C[C@@H](C)[C@H](CN(C)Cc2ccc(C(F)(F)F)cc2)O3)cc1`, the result was inactive.

Turning to `Cc1ccc(C(=O)N2CCSCC2)cc1`, the result was inactive.

In the case of `CSCCC(NC(N)=O)C(=O)NCC1CCCCC1` (centres undefined), the outcome was inactive.

On to `Cc1ccc(N2CCN(/N=C/c3sccc3C)CC2)cc1`, for which the result was inactive.

For `Cc1noc(C)c1S(=O)(=O)Nc1ccc2c(c1)C(=O)N([C@H](C)CO)C[C@H](C)[C@H](CN(C)S(=O)(=O)c1cccs1)OCCCC[C@H](C)O2`, the result was inactive.

As for `C[C@@H]1CN([C@H](C)CO)C(=O)Cc2cc(NC(=O)Nc3cccc4ccccc34)ccc2O[C@H]1CN(C)Cc1ccc(Cl)c(Cl)c1`, the result was inactive.

For `C[C@@H]1CN([C@@H](C)CO)C(=O)Cc2cc(NC(=O)Nc3cccc4ccccc34)ccc2O[C@H]1CN(C)Cc1ccc2c(c1)OCO2`, the outcome was inactive.

Take `O=C(C[C@H]1CC[C@@H](NC(=O)c2ccc3c(c2)OCO3)[C@H](CO)O1)NCc1ccc(Oc2ccccc2)cc1`: the outcome was inactive.

`COC(=O)c1c(C(=O)OC)c2cc(C)ccn2c1Cl`: the outcome was inactive.

As to `C[C@@H]1CN([C@@H](C)CO)C(=O)Cc2cc(NS(=O)(=O)c3ccc(F)cc3)ccc2O[C@H]1CN(C)Cc1ccc(Oc2ccccc2)cc1`, the result was inactive.

For `C[C@@H]1CN([C@@H](C)CO)C(=O)c2cccc(NS(=O)(=O)c3cccs3)c2O[C@@H]1CN(C)S(=O)(=O)c1ccc(Cl)cc1`, the outcome was inactive.

As to `COc1cccc(-c2cnc3c(c2)C(=O)N([C@H](C)CO)C[C@H](C)[C@H](CN(C)S(=O)(=O)c2cccs2)O3)c1`, the outcome was inactive.

For the compound `COc1ccc(C2CC(=O)c3cnc(N)nc3C2)c(OC)c1` (centres undefined), the result was inactive.

`COc1ccc2c(c1OC)C(=O)N(c1ccccn1)C2`: the result was inactive.

As for `CCOc1ccc(OCCOCCOc2c(Cl)cccc2Cl)cc1`, the result was inactive.

In the case of `COC(=O)c1cn(CC(=O)N2C(C)CCCC2C)c2ccccc12` (centres undefined), the result was inactive.

Regarding `COc1ccc(S(=O)(=O)Nc2ccc3c(c2)C(=O)N([C@@H](C)CO)C[C@@H](C)[C@H](CN(C)S(=O)(=O)c2ccc(F)cc2)OCCCC[C@H](C)O3)cc1`, the outcome was inactive.

In the case of `O=C(Nc1cccc(Cl)c1)C1CCCN(S(=O)(=O)c2ccc(F)cc2)C1` (centres undefined), the result was inactive.

In the case of `CCS(=O)(=O)N1CCCC(C(=O)NCCc2ccc(OC)c(OC)c2)C1` (centres undefined), the outcome was inactive.

For the compound `Cc1ccc(S(=O)(=O)Nc2ccc3c(c2)C(=O)N([C@@H](C)CO)C[C@@H](C)[C@H](CN(C)S(=O)(=O)c2cccs2)O3)cc1`, the outcome was inactive.

As to `CCOc1ccc(CNn2nnnc2N)cc1`, the outcome was inactive.

For `C=CCN(c1ccccc1OC)S(=O)(=O)c1cccc(C(=O)OC2CCOC2=O)c1` (centres undefined), the result was inactive.

Consider `CCCNC(=O)N(C)C[C@@H]1Oc2cc(C3=CCCCC3)ccc2S(=O)(=O)N([C@H](C)CO)C[C@@H]1C`, for which the outcome was inactive.

As to `CSc1ccccc1NC(=O)c1ccccc1N(Cc1ccccc1)S(C)(=O)=O`, the outcome was inactive.

As for `Cc1ccc(NC(=O)c2ccccc2N(C)S(C)(=O)=O)cc1C`, the outcome was inactive.

`C[C@@H]1CCCCO[C@@H](CN(C)C(=O)c2ccccc2)[C@H](C)CN([C@@H](C)CO)C(=O)c2cc(NS(=O)(=O)c3cccs3)ccc2O1`: the result was inactive.

With `CCOC(=O)c1sc(NC(=O)c2c(C)nn(Cc3ccccc3)c2C)cc1C`, the outcome was inactive.

Consider `COc1ccc(CN2[C@@H](CO)[C@@H]3c4ccccc4NC[C@@H]32)cc1`, for which the outcome was inactive.

In the case of `COc1ccc(CN2[C@H](CO)[C@@H]3c4ccccc4NC[C@@H]32)cc1`, the result was inactive.
